From PubChem BioAssay (NCATS)
Activity calls are given as the source filed them. Calls follow the shape of the dose curve; as a rule, active = well fitted activation curve with a large enough effect; inconclusive = small, poorly fitted or top-dose-only effect; inactive = flat fitted curve, though single readings scatter.

Experiment: Cellular Toxicity (caspase-3) Mesangial (AID 660);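 also: combined caspase 3 and 7 activity read by Caspase-Glo luminescence; cells exposed to compound for 16 h before the caspase read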
Conditions: mesangial cells, normalized: DMSO 0%, 100 µM tamoxifen 100%; series mostly up to 91.7 µM; caspase-3 activation: at the top concentration
Text: NIH Chemical Genomics Center [NCGC]
NIH Molecular Libraries Screening Centers Network [MLSCN]
National Institutes of Environmental Health Sciences [NIEHS]
National Toxicology Program [NTP]
We have developed a 1536-well cell-based assay for quantitative high throughput screening (qHTS) against a number of cell lines to determine in vitro caspase 3/7 of small molecules. This particular assay uses the mesangial cell line which is derived from normal human renal glomeruli.
NCGC Assay Protocol Summary:
The Caspase-Glo 3/7 assay (Promega) is a homogeneous method to measure caspase-3 and caspase-7 activities in cultured cells. The quantitation of caspase 3/7 activity is based on the cleavage of a peptide-aminoluciferin substrate. After caspase cleaves the substrate the free aminoluciferin is liberated and serves as the substrate of luciferase, which generates the light. The luminescent signal is proportional to amount of caspase 3/7 activity present.
Using the Caspase-Glo 3/7 assay, the amount of caspase 3/7 activity was measured in the mesangial cell line with complete culture medium following compound treatment for 16 hours. The assay was performed in opaque white 1536-well plates. In the screen, tamoxifen and doxorubicin were used as positive controls. Library compounds were measured for their ability to cause the activation of caspase 3/7 in the cell line, as reflected by an increase in luminescence signal, in a concentration-dependent manner. Data were normalized to the controls for basal activity (DMSO only) and 100% stimulation (100 uM tamoxifen). AC50 values were determined from concentration-response data modeled with the standard Hill equation.
qHTS protocol for caspase 3/7 assay in mesangial cell line
[Step] [Parameter] [Value] [Description]
1. Reagent; 5 uL; 1000 mesangial cells/well
2. Time; 5 hr; 37 °C incubation
4. Controls; 23 nL; Tamoxifen 0.23 uM to 100 uM & doxorubicin 7.0 pM to 100 uM
5. Time; 16 hr; 37 °C incubation
6. Reagent; 5 uL; Caspase-Glo 3/7 reagent
7. Time; 20 min; Room Temperature
8. Detection; Luminescence; Viewlux plate reader
Keywords: caspase 3/7, apoptosis, mesangial cell line, luminescence, NTPHTS, NTPHTS_NCGC, NIEHS, EPA, DSSTox, MLSMR, MLSCN, NIH Roadmap, qHTS, NCGC

Row | SMILES | caspase-3 activation
1 | ClCC(Br)CBr (stereo not given) | 0.793% (inactive)
2 | C=C(Cl)CCl | -1.73% (inactive)
3 | Cc1cccc(N)c1C | 0.276% (inactive)
4 | c1ccc(NNc2ccccc2)cc1 | -0.306% (inactive)
5 | Clc1cccc(Cl)c1 | -0.61% (inactive)
6 | Clc1ccccc1 | 0.0909% (inactive)
7 | CC(C#N)CCC#N (stereo not given) | 0.0543% (inactive)
8 | CC(Cl)(Cl)Cl | 1% (inactive)
9 | C1CC2OC2CC1C1CO1 (stereo not given) | -1.5% (inactive)
10 | N#CC(Cl)(Cl)Cl | -0.0824% (inactive)
11 | CCN(CC)N=O | 0.611% (inactive)
12 | Cc1cc(-c2cc(C)c(N)c(C)c2)cc(C)c1N | -0.472% (inactive)
13 | ClCC(Cl)CCl | -1.15% (inactive)
14 | Cc1ccc(N)cc1Cl | -0.209% (inactive)
15 | N#CCc1ccccc1 | -0.599% (inactive)
16 | ClCCCCl | 0.107% (inactive)
17 | CC(C)CON=O | 0.992% (inactive)
18 | BrC(Br)Br | 0.0176% (inactive)
19 | C=CCO | 0.385% (inactive)
20 | C=CC(=O)OC | 1.29% (inactive)

Row | SMILES | caspase-3 activation
21 | CCBr | -0.646% (inactive)
22 | CCOC(=O)CC(SP(=O)(OC)OC)C(=O)OCC (stereo not given) | -0.834% (inactive)
23 | CC(C)(Cl)[N+](=O)[O-] | -0.126% (inactive)
24 | CN(C)c1ccccc1 | 0.17% (inactive)
25 | O=C(O)C(Cl)Br (stereo not given) | 0.029% (inactive)
26 | O=C(O)C(Cl)(Cl)Br | -0.435% (inactive)
27 | CC(=O)[O-].CC(=O)[O-].CC(=O)[O-].[Cr+3] | -0.00821% (inactive)
28 | O=[N+]([O-])c1cccc(CCl)c1 | -0.586% (inactive)
29 | Clc1ccc(C(Cl)(Cl)Cl)cc1Cl | 0.735% (inactive)
30 | [O-][Cl+]O | -1.05% (inactive)
31 | COC(=O)c1ccccc1N | -1.48% (inactive)
32 | Oc1ccc(Cl)c(Cl)c1Cl | -0.139% (inactive)
33 | COc1cc(-c2ccc(N)c(OC)c2)ccc1N | 1.38% (inactive)
34 | ClCC(Cl)Cl | 0.0693% (inactive)
35 | [N-]=[N+]=[N-] | 1.46% (inactive)
36 | ClCCBr | 0.41% (inactive)
37 | N#CC(O)c1ccccc1 (stereo not given) | 0.473% (inactive)
38 | ClC(Cl)(Cl)C(Cl)(Cl)Cl | -0.48% (inactive)
39 | Cl/C=C/Cl | -0.729% (inactive)
40 | C=C(Cl)CSC(=S)N(CC)CC | 0.048% (inactive)
